Gli-Sufu block: blocks Gli-Sufu signaling in a luciferase reporter; Sufu-KO-LIGHT fibroblasts, Gli luciferase reporter luminescence; inhibition, % at 5 µM; 0.74% of 340,000 active;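 active = inhibition above about 55%, limit read from the data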;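 also: 0% = DMSO-treated cells and 100% = wells with medium but no cells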
Mdm2 MdmX PPI: disrupts the human Mdm2-MdmX interaction; O15151+Q00987; SaOS-2 split-luciferase Mdm2/MdmX complementation, luminescence; inhibition, % at 8 µM; 3% of 330,000 active; AID 485346;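 active = inhibition of at least 50% at 8 µM in the primary screen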
Target sequence (O15151 whole entry, looked up): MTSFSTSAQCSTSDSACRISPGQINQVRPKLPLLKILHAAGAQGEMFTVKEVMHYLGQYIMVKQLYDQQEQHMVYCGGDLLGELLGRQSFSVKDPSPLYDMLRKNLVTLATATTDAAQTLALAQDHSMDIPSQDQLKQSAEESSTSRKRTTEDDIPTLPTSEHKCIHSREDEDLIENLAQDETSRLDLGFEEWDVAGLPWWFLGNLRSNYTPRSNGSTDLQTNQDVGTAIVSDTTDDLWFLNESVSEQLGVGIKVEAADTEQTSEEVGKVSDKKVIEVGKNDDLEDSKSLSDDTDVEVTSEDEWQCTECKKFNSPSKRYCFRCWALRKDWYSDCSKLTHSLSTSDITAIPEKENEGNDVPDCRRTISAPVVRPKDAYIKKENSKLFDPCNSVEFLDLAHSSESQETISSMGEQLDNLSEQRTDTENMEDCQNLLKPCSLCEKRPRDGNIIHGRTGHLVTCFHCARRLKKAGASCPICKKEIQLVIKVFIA
Target sequence (Q00987 whole entry, looked up): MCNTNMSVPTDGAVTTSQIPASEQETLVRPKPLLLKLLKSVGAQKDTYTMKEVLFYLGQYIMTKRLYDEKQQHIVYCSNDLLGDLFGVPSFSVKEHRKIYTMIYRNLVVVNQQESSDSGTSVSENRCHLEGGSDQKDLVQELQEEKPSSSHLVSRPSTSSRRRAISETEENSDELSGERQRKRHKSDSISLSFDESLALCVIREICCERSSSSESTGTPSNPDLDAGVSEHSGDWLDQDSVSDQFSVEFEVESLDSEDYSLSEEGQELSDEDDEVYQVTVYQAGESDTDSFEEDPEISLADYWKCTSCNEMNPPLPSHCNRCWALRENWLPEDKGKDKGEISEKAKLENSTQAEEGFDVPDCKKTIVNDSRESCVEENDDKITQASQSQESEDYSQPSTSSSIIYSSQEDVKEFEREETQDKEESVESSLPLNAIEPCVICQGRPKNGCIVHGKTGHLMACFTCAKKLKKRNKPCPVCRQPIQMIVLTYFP
697 NFkB inh: inhibitors of the PMA/ionomycin-induced NF-kB reporter in 697 B cells. inhibition, % at 4 µM. 0.33% of 330,000 active. AID 435022. 697 B-cell NF-kB luciferase reporter, 16 h; in the data active = inhibition above about 35%
Jurkat NFkB inh: lowers PMA/ionomycin-induced NF-kB signal in Jurkat cells; PMA/ionomycin-induced NF-kB luciferase reporter, luminescence; inhibition, % at 4 µM; 0.53% of 330,000 active; in the data active = inhibition above about 50%
KLF5 inhibitor: inhibitors of KLF5 expression. DLD-1 KLF5 promoter-luciferase reporter, luminescence. inhibition, % at 5 µM. 0.23% of 290,000 active;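 active = inhibition above a per-plate limit of that plate's mean compound inhibition plus 3 SD, cut at about 60% in these data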;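 also: 0% = DMSO wells and 100% = LY294002 at 200 µM; higher means less KLF5 promoter-driven luciferase light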
aSyn UTR inh: 5' untranslated region of α-synuclein, MLPCN primary screen. alpha-synuclein 5'UTR reporter, inhibitor activity. 0.82% of 300,000 active. AID 1813. inhibition, % (tested at 7.5 µM); in the data active = inhibition above about 60%;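 also: H4 neuroglioblastoma cells stably carrying SNCA 5'UTR luciferase fusion; 0% = DMSO wells and 100% = positive control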
697 NFkB conf: lowers PMA/ionomycin-induced NF-kB signal in 697 B cells. shares compounds with 697 NFkB inh. 697 B-cell NF-kB luciferase, 16 h. inhibition, % at 4 µM. 35% of 2,000 active; in the data active = inhibition mostly above about 28%, no sharp cut-off; inactive = mostly below about 22%
An asterisk follows results filed as active; . = no result shown. Rows were chosen to be rich in hits. Some 4.1% of all compounds tested hit in one or more screens of this group.

SMILES | Gli-Sufu block | Mdm2 MdmX PPI | 697 NFkB inh | Jurkat NFkB inh | KLF5 inhibitor | aSyn UTR inh | 697 NFkB conf
CC(C)(C)c1ccc(-c2cc(N)n[nH]2)cc1 | 7.1 | 27.8 | 44.0* | -50.1 | -0.2 | 90.9* | 45.0*
COc1ccc(OC)c(NC(=O)c2[nH]c(C)c(C(C)=O)c2C)c1 | -13.2 | 30.2 | 35.9* | -2.7 | 1.1 | -85.0 | 33.5*
CCOC(=O)c1nn(-c2ccccc2)c(C#N)c1NC(=O)c1nn(CC)cc1Br | 22.8 | 24.2 | 37.0* | 13.0 | -10.2 | 27.1 | 40.2*
Cc1nn(C2CCS(=O)(=O)C2)c(C)c1C=O (stereo not given) | -0.6 | 9.8 | -10.4 | 0.5 | -16.9 | 7.8 | .
COC(=O)[C@H](C)NC(=O)Nc1cccc(C(F)(F)F)c1 | 5.0 | 1.1 | 35.6* | 7.2 | -26.8 | 6.8 | 2.2
CN(c1ccc(OCC(=O)OCC(=O)NCc2ccco2)cc1)S(=O)(=O)c1ccc2ccccc2c1 | -23.1 | 10.8 | -3.9 | -0.5 | -24.2 | 6.4 | .
COC(=O)c1cc(=O)n(CCc2ccccc2)c(=Nc2ccc(F)cc2)s1 | 4.9 | 28.5 | 4.3 | 0.0 | -72.6 | -23.3 | .
COc1ccccc1-n1c(SCC(=O)Nc2cc(C)on2)nc2c([nH]c3ccccc32)c1=O | 7.1 | 44.0 | 18.9 | 19.5 | -8.2 | 15.6 | .
O=C(Nc1cccc(NC(=O)c2cccc([N+](=O)[O-])c2)n1)c1cccc([N+](=O)[O-])c1 | 13.4 | 22.5 | -5.7 | -0.5 | -22.1 | -47.8 | .
O=C(CSc1ncn[nH]1)Nc1ccc(Cl)c(Cl)c1 | 5.0 | 19.2 | 35.2* | 5.2 | -13.4 | -23.3 | 17.1
Cc1c(C(=O)OCCOc2ccccc2)[nH]c2c1C(=O)CCC2 | -70.8 | -41.7 | -330.8 | -83.2 | -46.0 | 5.3 | -379.9
CC1C(=O)N2CCCc3cc(NC(=O)c4ccccc4Br)cc1c32 (stereo not given) | 4.6 | 17.8 | 40.9* | 16.6 | . | 9.2 | 22.6
CC1(C)CNC(=O)c2sc(NC(=O)c3ccccc3Cl)nc2C1 | 9.2 | -10.3 | 23.6 | 1.3 | -19.2 | -8.5 | .
CCOC(=O)Nc1ccc2c(COC(=O)CNS(=O)(=O)c3cccc(Br)c3)cc(=O)oc2c1 | -19.5 | -15.5 | -4.5 | -14.0 | -6.1 | 9.8 | .
NC(=S)N=Nc1c(O)n(Cc2ccc(F)cc2)c2ccccc12 | 18.8 | 29.7 | 15.0 | -5.2 | -20.2 | 17.1 | .
CCN(C(=O)c1cccnc1SC)C12CC3CC(CC(C3)C1)C2 | -27.2 | 18.0 | 6.2 | 10.5 | -17.4 | 15.8 | .
COCCN(C(=S)Nc1ccc(Cl)cc1OC)C1CCN(C(C)=O)CC1 | 1.6 | 4.7 | 8.3 | 1.7 | -10.5 | -18.2 | .
Cc1cccc(C)c1NC(=O)Nc1ccc(S(N)(=O)=O)cc1 | -0.8 | 12.1 | 13.5 | -2.2 | -12.9 | 9.3 | .
COc1ccccc1NC(=S)N(Cc1cccnc1)Cc1ccccc1Cl | 4.1 | 9.2 | 0.3 | 2.4 | -9.4 | 3.7 | .
Cc1ccc(C(=O)NCCCCNC(=O)c2ccc(C)o2)o1 | -1.7 | 3.5 | 12.4 | -6.0 | -7.9 | 13.2 | .
COc1cc(=O)n(C)c2cc(N(C)C)ccc12 | -6.7 | 21.3 | 36.1* | 10.4 | -7.1 | -24.1 | 5.8
Cc1nn(-c2ccccc2)c(C)c1/C=N/NC(=O)c1cc(C(C)(C)C)[nH]n1 | -9.0 | 17.3 | 4.0 | -1.8 | -41.7 | -3.0 | .
CCN1CCN(C2=C(NS(=O)(=O)c3ccc(NC(C)=O)cc3)C(=O)c3ccccc3C2=O)CC1 | 4.3 | 46.6 | -7.8 | 23.6 | -5.3 | -3.1 | .
CCCCn1c(SCC(=O)Nc2ccc(NC(C)=O)cc2)nc2ccccc2c1=O | 20.8 | 37.5 | -16.5 | 4.2 | -4.9 | 19.6 | .
O=[N+]([O-])c1ccn(-c2nc(-c3ccccc3)cc(C(F)(F)F)n2)n1 | -7.8 | 21.9 | 38.9* | -10.8 | 5.7 | 2.8 | 2.6
SMILES | Gli-Sufu block | Mdm2 MdmX PPI | 697 NFkB inh | Jurkat NFkB inh | KLF5 inhibitor | aSyn UTR inh | 697 NFkB conf
O=C(c1cccc(N2CCNC2=O)c1)N1CCCC(Nc2cccc(F)c2)C1 (stereo not given) | 2.4 | 23.7 | 7.7 | -18.4 | -13.0 | -3.9 | .
COc1ccc(NS(=O)(=O)c2ccc(/C=C/C(=O)O)cc2)cc1S(=O)(=O)N1CCOCC1 | 8.9 | 17.8 | 7.8 | 0.7 | 19.2 | 6.8 | .
OC1(CNCc2cn[nH]c2-c2cc3ccccc3o2)CCCCC1 | 15.8 | 14.1 | 8.7 | -1.5 | -3.9 | 17.3 | .
CC(=O)Nc1ccc(-c2csc(Nc3ncccn3)n2)cc1 | -67.4 | -39.9 | -111.8 | -117.5 | -38.1 | -89.4 | .
O=S(=O)(c1ccccc1)[C@@]1(c2ccc(Br)cc2)C[C@@H]2ON=C(c3ccccc3)[C@@H]2C1 | -26.0 | 34.4 | 23.5 | 15.1 | . | 15.2 | .
COc1ccc(OC)c(NC(=O)CS(=O)(=O)Cc2ccccc2)c1 | 0.0 | 5.6 | -19.3 | 0.7 | -29.8 | 10.6 | .
CC(C)c1[nH]nc2c1C(c1ccco1)C(C#N)=C(N)O2 (stereo not given) | 0.7 | 19.4 | 48.7* | 7.0 | -37.5 | -133.3 | 29.7*
Nc1nc2ccc(Cl)cc2c2nc(-c3ccco3)nn12 | . | 44.7 | 35.9* | 15.0 | -17.8 | -31.7 | 28.4*
Cc1ccc(C(=O)N/C(=C/c2ccccc2)C(=O)NCC2CCCO2)cc1 (stereo not given) | -1.9 | -21.5 | 12.0 | 6.8 | -2.1 | -1.7 | .
CC(=O)c1cccc(CN2CCC(C(=O)Nc3ccc(Oc4cccnc4)cc3)CC2)c1 | 15.9 | 27.9 | -53.0 | 5.8 | -15.0 | 14.6 | .
O=C(Nc1nc(=O)c2ccccc2s1)c1ccc(Cl)cc1 | -49.0 | 0.7 | -50.9 | -26.9 | -26.2 | -140.3 | .
COc1ccccc1NC(=O)C(C)OC(=O)CCCOc1ccccc1 (stereo not given) | -8.6 | -4.7 | -5.5 | 7.9 | . | 0.9 | .
Cc1ccc(C(=O)C[n+]2cc(Br)cc(Br)c2)cc1[N+](=O)[O-] | 1.9 | -6.1 | 7.6 | -6.0 | 4.6 | 11.7 | .
Cc1ccsc1/C=C1\CCc2ccccc2C1=O | -86.0 | -125.9 | -342.1 | -141.1 | -130.7 | -165.4 | -299.4
CCCCc1cc(=O)oc2c(CN(C)C)c(O)ccc12 | 5.7 | -14.5 | -16.9 | -16.2 | -25.3 | 17.4 | .
COC(=O)c1ccc(N/C=C\C(=O)c2ccc3c(c2)OCO3)cc1 | -24.1 | -27.3 | -45.2 | -40.3 | -3.0 | -133.3 | .
Cc1ccc(/C=C2\SC(=S)N(CCC(=O)Nc3cccnc3)C2=O)cc1 | -4.0 | -22.3 | 52.3* | -0.3 | -30.0 | 21.4 | 27.1
FC(F)(F)c1cccc(Nc2nc(N3CCOCC3)nc(N3CCOCC3)n2)c1 | -18.8 | 38.0 | -21.1 | 3.5 | 9.1 | 7.6 | .
COc1ccc(NS(=O)(=O)c2cccc(C(=O)NCC(c3cccs3)N3CCOCC3)c2)cc1 (stereo not given) | 7.2 | 20.0 | 2.1 | -4.7 | . | . | .
C=CCN(CC=C)C(=O)c1ccc(OC2CCN(S(=O)(=O)N(C)C)CC2)cc1 | 8.6 | -21.4 | -24.0 | -27.9 | -35.7 | -15.4 | .
CC(C)=C(NC(=O)c1ccccc1Br)C(=O)NCCc1nc2ccccc2[nH]1 | 0.0 | -0.3 | 12.5 | -14.6 | -0.7 | -22.6 | .
CC(NC(=O)COc1ccc(Br)cc1)C1CCCO1 (stereo not given) | -11.9 | 9.9 | 9.5 | 4.3 | -13.5 | 2.0 | .
CCCCNC(=O)c1cc2cc(CC)ccc2[nH]1 | -22.2 | 10.2 | -17.1 | -8.5 | -6.6 | -55.9 | .
CC(C)Oc1ccc(C(=O)Nc2ccc(N(C)C)cc2)cc1 | 23.3 | -107.6 | 45.0* | -58.2 | -65.9 | -42.4 | 36.0*
